Values joined by “and” are separate entries in the source; they are usually repeats but may differ in a detail not shown here. Equal values may be shown once. Active and inactive are the calls of the source. The call rests on the fitted dose curve.
Potency means the concentration at half of the fitted maximal effect.

Chain of Glucocorticoid receptor (Homo sapiens) (P04150 whole entry, looked up): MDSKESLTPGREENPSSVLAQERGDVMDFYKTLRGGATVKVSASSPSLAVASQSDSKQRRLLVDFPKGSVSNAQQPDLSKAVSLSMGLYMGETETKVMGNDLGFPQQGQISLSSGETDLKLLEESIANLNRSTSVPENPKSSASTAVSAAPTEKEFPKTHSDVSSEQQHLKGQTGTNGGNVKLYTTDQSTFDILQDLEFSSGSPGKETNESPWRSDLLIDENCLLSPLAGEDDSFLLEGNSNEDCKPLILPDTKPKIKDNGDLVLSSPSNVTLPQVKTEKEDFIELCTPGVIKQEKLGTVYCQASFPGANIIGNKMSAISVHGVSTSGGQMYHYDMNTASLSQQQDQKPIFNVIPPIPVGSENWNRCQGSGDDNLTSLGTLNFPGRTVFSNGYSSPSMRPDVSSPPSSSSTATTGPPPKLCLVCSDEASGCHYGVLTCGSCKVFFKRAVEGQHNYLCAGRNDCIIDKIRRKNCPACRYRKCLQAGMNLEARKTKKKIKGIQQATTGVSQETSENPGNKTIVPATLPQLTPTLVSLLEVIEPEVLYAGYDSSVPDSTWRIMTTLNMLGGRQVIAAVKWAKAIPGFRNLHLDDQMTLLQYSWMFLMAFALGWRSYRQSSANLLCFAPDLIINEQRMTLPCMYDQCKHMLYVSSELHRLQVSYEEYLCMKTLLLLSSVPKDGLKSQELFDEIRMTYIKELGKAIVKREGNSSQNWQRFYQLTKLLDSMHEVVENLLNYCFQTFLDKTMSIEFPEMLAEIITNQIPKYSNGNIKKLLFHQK

The target in this experiment is Glucocorticoid receptor (Homo sapiens) (UniProt P04150). Description: GR-EFC Redistribution (AID 451). The settings on record: CHO-K1 GR-EFC translocation, beta-gal luminescence, 2 h. The source says:
NIH Molecular Libraries Screening Centers Network [MLSCN]
NIH Chemical Genomics Center [NCGC]
The glucocorticoid receptor (GR) is a cytoplasmic receptor that belongs to the nuclear receptor family of ligand-dependent transcription factors. Upon glucocorticoid binding to its receptor, the glucocorticoid-GR complex translocates into the nucleus, where it binds as a dimer to specific DNA sequences (glucocorticoid response elements), enhancing or suppressing transcription of a wide variety of glucocorticoid-responsive genes. In addition to their important roles in normal physiology and metabolism, glucocorticoids are administered exogenously as treatments for a wide variety of allergic, autoimmune, and neoplastic conditions. Identification of compounds that modulate aspects of GR signalling would be useful in dissecting glucocorticoid response pathways as well as developing GR modulators with more targeted clinical effects.
Traditionally, GR modulators have been identified using receptor binding or direct transactivation assays. However, assays for glucocorticoid-dependent nuclear translocation can also be used to screen for compounds affecting GR signaling.
Immunocytochemical staining has been used to assay for GR translocation, but is not suitable for high throughout screening due to the multiple reagent addition and wash steps required. Recently, a novel cell-based GR assay in Enzyme Fragment Complementation (EFC) format was developed by DiscoveRx (Fremont, CA). The assay uses EFC of b-galactosidase (b-gal) as an indicator of GR-translocation in engineered CHO-K1 biosensor cells. The enzyme acceptor (EA) fragment of b-gal resides in the nucleus , as designed through the use of a proprietary set of sequence additions and modifications. The small peptide enzyme donor (ED) fragment of b-gal is fused directly to the C-terminus of GR, and is localized in the cytoplasm is the absence of receptor signaling. Upon binding to a GR ligand, the complex translocates to the nucleus, where intact enzyme activity is restored by complementation and b-gal activity is detected. We optimized this GR-EFC assay in homogenous 1536-well plate assay format for high throughput screening.
NCGC Assay Protocol Summary:
CHO-K1 cells stably expressing NLS-enzyme acceptor fragment (EA) of b-gal and GR-enzyme donor (ED) fragment of b-gal were maintained in F12 medium (Invitrogen, Carlsbad, CA) at 37 Celsius degrees under a humidified atmosphere containing 5% CO2 and 95% air. The medium contained 10% FBS, 2 mM L-glutamine, 50 U/ml penicillin 50 ug/ml streptomycin, and 250 ug/ml hygromycin and 500 ug/ml G418 (Invitrogen).
GR-translocation was measured beta-gal enzyme activity using the PathHunter Detection Kit containing cell membrane permeablizing reagent and beta-gal substrate (DiscoveRx, Fremont, CA). All compounds were screened as titrations from 0.6 nM to 46 uM final concentration. The assay was performed in 1536-well format as follows:
5 uL cell suspension (1,000 cells)/well
Incubation at 37 Celsius degrees for two hours
1.25 uL 1X detection buffer from the kit supplied by DiscoveRx
Incubation at room temperature for one hour
Read plate in luminescence mode in ViewLux plate reader (PerkinElmer)
Keywords: NIH Roadmap, MLSCN, MLI, MLSMR, GR-EFC, GREFC, qHTS, NCGC
`NC(N)=NC(N)=NCCc1ccccc1`: the Potency is > 20.6 µM (inactive). The value for `CC1=NN(c2ccccc2)C(=O)C1` was > 46 µM (inactive); that for `NC(=O)c1cccc(N)c1` was > 46 µM (inactive).

Regarding `N=C(N)c1ccc(OCCCCCOc2ccc(C(=N)N)cc2)cc1`, the Potency was > 20.6 µM (inactive).

As for `CC(C)(Sc1cc(C(C)(C)C)c(O)c(C(C)(C)C)c1)Sc1cc(C(C)(C)C)c(O)c(C(C)(C)C)c1`, the Potency is > 20.6 µM (inactive). The value for `Cc1cc(NS(=O)(=O)c2ccc(N)cc2)no1` was > 20.6 µM (inactive); that for `N[C@@H](Cc1ccc(O)c(O)c1)C(=O)O` was > 46 µM (inactive) and > 20.6 µM (inactive). In the case of `Cc1ccc(S(=O)(=O)N[C@@H](Cc2ccccc2)C(=O)CCl)cc1`, the Potency is > 46 µM (inactive). The value for `NNC(=O)c1ccncc1` was > 20.6 µM (inactive); that for `CNNCc1ccc(C(=O)NC(C)C)cc1` was > 20.6 µM (inactive); that for `COc1ccc2cc3[n+](cc2c1OC)CCc1cc2c(cc1-3)OCO2` was > 20.6 µM (inactive). Consider `COc1ccc2c(c1)c(CC(=O)OCC(=O)O)c(C)n2C(=O)c1ccc(Cl)cc1`, for which the Potency was > 20.6 µM (inactive).

On to `COc1cnc(NS(=O)(=O)c2ccc(N)cc2)nc1`, for which the Potency is > 20.6 µM (inactive). As for `Cc1cccc(Nc2ccncc2S(=O)(=O)NC(=O)NC(C)C)c1`, the Potency was > 20.6 µM (inactive).

As to `COc1cc(NS(=O)(=O)c2ccc(N)cc2)nc(OC)n1`, the Potency is > 20.6 µM (inactive). On to `CC[C@H](NC(C)C)[C@H](O)c1ccc(O)c2[nH]c(=O)ccc12`, for which the Potency is > 46 µM (inactive). Take `Nc1[nH]c(=O)ncc1F`: the Potency is > 20.6 µM (inactive). For the compound `OCc1ccc(-c2nn(Cc3ccccc3)c3ccccc23)o1`, the Potency is > 46 µM (inactive). For `CCCCOc1ccc(CC(=O)NO)cc1` the value was > 20.6 µM (inactive). Regarding `Nc1ccc(S(=O)(=O)Nc2ccccn2)cc1`, the Potency is > 20.6 µM (inactive). Turning to `COc1cc2ncnc(Nc3cccc(Cl)c3)c2cc1OC`, the Potency was > 46 µM (inactive). For `CCCOc1ccc(C(=O)OCCN(CC)CC)cc1N` the value was > 20.6 µM (inactive). The value for `COC(=O)Nc1nc2ccc(Sc3ccccc3)cc2[nH]1` was > 20.6 µM (inactive). On to `CC1=CC(=O)c2ccccc2C1=O`, for which the Potency was > 20.6 µM (inactive). `CCn1cc(C(=O)O)c(=O)c2cc(F)c(N3CCNCC3)cc21`: the Potency was > 20.6 µM (inactive). Take `CCc1cc(C(N)=S)ccn1`: the Potency is > 20.6 µM (inactive).

As for `Cc1cccc(N(C)C(=S)Oc2ccc3ccccc3c2)c1`, the Potency was > 20.6 µM (inactive). For `COC(=O)Nc1nc2ccc(C(=O)c3ccccc3)cc2[nH]1` the value was > 20.6 µM (inactive). The value for `O=c1oc2c(O)c(O)cc3c(=O)oc4c(O)c(O)cc1c4c23` was > 46 µM (inactive).

Source of the values: PubChem BioAssay (NCATS).
